Measurements published in PubChem BioAssay AID1159580 (chemical genetic matrix, 2015).
Where “and” joins values, the source holds several entries; their conditions need not be identical. Equal entries are not always repeated. Out of some 5,500 compounds screened, about 2,000 (36%) were called active. About 18% were inconclusive and are not listed. Rule as the data show it: active = normalized growth mostly below about 0.91 (no sharp cut-off); inconclusive = no clear call, values can overlap the other calls; inactive = mostly above about 0.92. The list shows a part of the results.

Test: chemical genetic growth profiling, strain panel (AID 1159580);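 also: tested at 20 µM; growth read once vehicle control cultures reached saturation at 30 °C; 1 = growth at the plate median or of vehicle wells; lower values mean less growth of the strain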
Conditions: S. cerevisiae deletion strains, growth OD

Measured: normalized growth

CC[C@H](C)C(=O)O[C@H]1C[C@@H](C)C=C2C=C[C@H](C)[C@H](CC[C@@H]3C[C@@H](O)CC(=O)O3)[C@H]21
inactive: locus YAL013W, strain DEP1, hits give low values 0.982 | locus YAL026C, strain drs2, hits give low values 0.994 | locus YAL030W, strain snc1, hits give low values 1.01 | locus YBL061C, strain skt5, hits give low values 1 | locus YBR009C, strain hhf1, hits give low values 1.02 | locus YBR021W, strain FUR4, hits give low values 1.04 | locus YBR023C, strain chs3, hits give low values 1.01 | locus YBR171W, strain sec66, hits give low values 1 | locus YBR229C, strain ROT2, hits give low values 0.944 | locus YBR231C, strain swc5, hits give low values 0.915 | locus YBR279W, strain paf1, hits give low values 1.01 | locus YCL011C, strain gbp2, hits give low values 1.01 | locus YCL016C, strain dcc1, hits give low values 0.999 | locus YCL029C, strain bik1, hits give low values 0.991 | locus YCL061C, strain MRC1, hits give low values 0.997 | locus YCL069W, strain vba3, hits give low values 1.01 | locus YCR088W, strain abp1, hits give low values 0.998 | locus YDL005C, strain med2, hits give low values 0.982 | locus YDL035C, strain GPR1, hits give low values 0.961 | locus YDL040C, strain nat1, hits give low values 1.01 | locus YDL074C, strain BRE1, hits give low values 1 | locus YDL101C, strain DUN1, hits give low values 0.977 | locus YDL134C, strain PPH21, hits give low values 0.971 | locus YDL185W, strain tfp1, hits give low values 0.977 | locus YDL192W, strain arf1, hits give low values 0.983 | locus YDR001C, strain nth1, hits give low values 1 | locus YDR069C, strain doa4, hits give low values 1.01 | locus YDR101C, strain arx1, hits give low values 1.02 | locus YDR150W, strain NUM1, hits give low values 0.967 | locus YDR159W, strain sac3, hits give low values 1.02 | locus YDR162C, strain NBP2, hits give low values 0.951 | locus YDR195W, strain ref2 1.06 | locus YDR297W, strain sur2, hits give low values 0.997 | locus YDR318W, strain mcm21, hits give low values 0.996 | locus YDR334W, strain swr1, hits give low values 0.954 | locus YDR335W, strain msn5, hits give low values 1 | locus YDR388W, hits give low values 0.996 | locus YDR392W, strain spt3, hits give low values 0.983 | locus YDR502C, strain sam2, hits give low values 0.969 | locus YEL003W, strain gim4, hits give low values 1 | locus YEL037C, strain rad23, hits give low values 1 | locus YEL061C, strain CIN8 (second series), hits give low values 1 | locus YEL061C, strain CIN8, hits give low values 0.979 | locus YER015W, strain faa2, hits give low values 1.01 | locus YER016W, strain bim1, hits give low values 1 | locus YER110C, hits give low values 0.974 | locus YER111C, strain swi4, hits give low values 1.01 | locus YER155C, strain BEM2 (second series), hits give low values 1.01 | locus YER155C, strain BEM2, hits give low values 0.986 | locus YER167W, strain BCK2, hits give low values 0.942 | locus YFR010W, strain ubp6, hits give low values 1.02 | locus YGL078C, strain dbp3, hits give low values 0.984 | locus YGL086W, strain mad1, hits give low values 0.968 | locus YGL167C, strain pmr1, hits give low values 0.998 | locus YGL173C, strain kem1, hits give low values 1.01 | locus YGL227W, strain vid30, hits give low values 0.996 | locus YGL240W, strain doc1, hits give low values 1.04 | locus YGL248W, strain PDE1, hits give low values 0.974 | locus YGL253W, strain hxk2, hits give low values 0.996 | locus YGR078C, strain PAC10, hits give low values 0.996 | locus YGR135W, strain pre9, hits give low values 0.942 | locus YGR229C, strain SMI1, hits give low values 0.95 | locus YGR252W, strain gcn5, hits give low values 0.878 | locus YHR013C, strain ard1, hits give low values 1.04 | locus YHR027C, strain rpn1, hits give low values 1.01 | locus YHR030C, strain SLT2, hits give low values 0.985 and 0.963 | locus YHR079C, strain IRE1 (second series), hits give low values 0.995 | locus YHR079C, strain IRE1, hits give low values 0.992 | locus YHR094C, strain hxt1, hits give low values 0.989 | locus YHR129C, strain ARP1, hits give low values 0.996 | locus YHR142W, strain chs7, hits give low values 1 | locus YHR200W, strain rpn10, hits give low values 0.994 | locus YIL066C, strain RNR3, hits give low values 0.965 | locus YIL073C, strain SPO22, hits give low values 0.823 | locus YIL125W, strain kgd1, hits give low values 0.974 | locus YIR030C, strain dcg1, hits give low values 0.976 | locus YJL092W, strain hpr5, hits give low values 1 | locus YJL095W, strain BCK1 (second series), hits give low values 1.01 | locus YJL095W, strain BCK1, hits give low values 0.988 and 0.96 | locus YJL115W, strain asf1, hits give low values 1.01 | locus YJL129C, strain trk1, hits give low values 0.997 | locus YJL134W, strain LCB3, hits give low values 0.979 | locus YJL154C, strain vps35, hits give low values 1.01 | locus YJL164C, strain tpk1, hits give low values 1 | locus YJL166W, strain qcr8, hits give low values 1.01 | locus YJL168C, strain set2, hits give low values 0.996 | locus YJL187C, strain SWE1 (second series), hits give low values 0.989 | locus YJL187C, strain SWE1, hits give low values 1 | locus YJR043C, strain POL32, hits give low values 1.04 | locus YJR066W, strain TOR1, hits give low values 0.915
active: locus YAL021C, strain ccr4, hits give low values 0.82 | locus YDR137W, strain rgp1, hits give low values 1.28 [resistant]
